Data on five compounds can be found in PubChem BioAssay.

Activity calls are given as the source filed them.

Assay [1] is described as follows: small molecules captured by biotinylated probe aFSTL3 – biochemical, small-molecule microarray, fluorescence 635/667, stem cell growth factor project, primary screen (AID 1064).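 Note: measures binding of the biotinylated anti-FSTL3 antibody to printed compounds.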 To be noted: higher = more signal.
Assay [2] in a line: binders from COS7 lysate, DM2A8 probe, primary screen, torsin A project, cell lysate, small-molecule microarray, fluorescence 635/667 (AID 1065). To be noted: higher = more signal, COS7 lysate expressing mutant human TOR1A.
Assay [3] can be described thus: small molecules captured by biotinylated probe aFGF2 – biochemical, small-molecule microarray, fluorescence 635/667, stem cell growth factor project, primary screen (AID 1067).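 Note: measures binding of biotinylated aFGF2 protein to printed compounds on slides; z-score merges feature fluorescence and signal-to-noise across triplicate slides.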 To be noted: higher = more signal.
A short description of assay [4]: small molecules captured by biotinylated probe aFGF10 – biochemical, small-molecule microarray, fluorescence 635/667, stem cell growth factor project, primary screen (AID 1071).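 Note: score merges 667 nm spot intensity and signal to noise from triplicate slides.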 To be noted: higher = more signal.
In assay [5] the target is Neurogenic locus notch homolog protein 2 (Homo sapiens) (UniProt Q04721). The experiment in a line: small molecules binding Notch2 protein – biochemical, small-molecule microarray, 635 nm fluorescence, stem cell growth factors, primary screen (AID 1073). The note with it: higher = more signal.
The target in assay [6] is Pro-neuregulin-1, membrane-bound isoform (Homo sapiens) (UniProt Q02297). The assay is described as follows: small molecules binding neuregulin-1 protein – biochemical, small-molecule microarray, fluorescence 635/667, psychiatric disease protein project, primary screen (AID 1075).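 Note: score combines 667 nm spot fluorescence with signal to noise.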 To be noted: NRG1 binding, 635 nm fluorescence, higher = more signal.
Assay [7] has as its system Neuregulin-1 EGF-like domain. The assay is described as follows: small molecules binding NRG1 EGF domain – biochemical, small-molecule microarray, 635 nm fluorescence, primary screen (AID 1081).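 Note: binding of the protein to compounds printed on small-molecule microarray slides.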 The note with it: higher = more signal.
Assay [8] can be described thus: FRG1 expression reporter modulators in myotubes – cell-based, C2C12 myotubes, firefly/Renilla luciferase, luminescence, FRG1 inhibition for FSHD, primary screen (AID 1084). To be noted: FRG1 promoter luciferase, higher = more signal, called active from +8 up or from −8 down.
Assay [9] is described as follows: small molecules captured by biotinylated probe aFST – biochemical, small-molecule microarray, fluorescence 635/667, stem cell growth factor project, primary screen (AID 1086).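 Note: score merges 667 nm fluorescence with signal-to-noise of each printed compound spot.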 The note with it: higher = more signal.
The nature of assay [10]: binders of probe aHhip on microarray, primary screen, stem cell growth factor project, biochemical, small-molecule microarray, fluorescence 635/667 (AID 1087).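 Note: score merges spot fluorescence at 667nm with spot signal to noise ratio.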 The note with it: higher = more signal.
Assay [11] concerns PRMT1 (protein arginine N-methyltransferase 1). The assay is described as follows: small molecules binding arginine methyltransferase PRMT1 – biochemical, small-molecule microarray, 635 nm fluorescence, primary screen (AID 1088).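 Note: binding of Prmt1 protein to compounds spotted on small-molecule microarray slides.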 To be noted: higher = more signal.
The nature of assay [12]: growth effects on S. cerevisiae YJM789 – YJM789 clinical isolate, OD600, 24 h, basal, primary screen (AID 1089).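 Note: growth of clinical yeast isolate S. cerevisiae YJM 789 seeded 1000 cells per well; test concentration not given here.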 The note with it: higher = more signal, called active from +8 up or from −8 down.
Assay [13] in a line: S. pombe growth modifiers, basal conditions – strain 972, OD600, 24 h, no modulator, primary screen (AID 1090).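 Note: basal condition with compound alone and no growth modifier present; test concentration not given here.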 To be noted: S. pombe 972 growth, higher = more signal, called active from +8 up or from −8 down.
Assay [14] is described as follows: budding yeast growth modifiers under rapamycin – strain BY4716, OD600, 96 h, primary screen (AID 1091). Note: test concentration not given here. The note with it: S. cerevisiae BY4716 + rapamycin, higher = more signal, called active from +8 up or from −8 down.
Assay [15] addresses Torsin-1A-interacting protein 2 (Homo sapiens) (UniProt Q8NFQ8). The experiment in a line: small molecules binding lysate-expressed LULL1 – cell lysate, human LULL1 lysate, 635/667 nm fluorescence, primary screen (AID 1092).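 Note: probe is lysate of COS7 cells overexpressing human LULL1; score merges per-feature 667 nm fluorescence with signal-to-noise.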 To be noted: small-molecule microarray, hLULL1 lysate binding, 635 nm fluorescence; higher = more signal.
Assay [16] in a line: optical density change of DRC41 E. coli – strain DRC41, OD650, 24 h, E. coli filamentation project, primary screen (AID 1093).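 Note: MC1000 strain lacking acrAB efflux and sulA so SOS filamentation is blocked; test concentration not given here.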 The note with it: E. coli DRC41 growth, higher = more signal, called active from +8 up or from −8 down.
The nature of assay [17]: probe aLefty2 binding to arrayed compounds – biochemical, biotinylated probe, 635/667 nm fluorescence, primary screen (AID 1094).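 Note: score merges spot fluorescence near 667 nm with spot signal-to-noise ratio.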 The note with it: small-molecule microarray, higher = more signal.
Assay [18] concerns Noggin (protein binding on small-molecule microarray). The experiment in a line: small molecules binding Noggin protein – biochemical, 635/667 nm fluorescence, primary screen (AID 1095).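 Note: score merges 667 nm feature fluorescence with signal to noise over triplicate slides.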 The note with it: 635 nm fluorescence, higher = more signal.
The target of assay [19] is Neurogenic locus notch homolog protein 3 (Homo sapiens) (UniProt Q9UM47). The experiment in a line: small molecules binding NOTCH3 protein – biochemical, 635/667 nm fluorescence, primary screen (AID 1096). To be noted: small-molecule microarray, 635 nm fluorescence, higher = more signal.
The nature of assay [20]: probe aEGFR binding to arrayed compounds – biochemical, biotinylated probe, 635/667 nm fluorescence, primary screen (AID 1097).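 Note: probe is a biotinylated anti-EGFR antibody binding compounds printed on slides; score combines fluorescence near 667 nm and signal to noise of each spot.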 To be noted: small-molecule microarray, higher = more signal.

Neurogenic locus notch homolog protein 3 (Homo sapiens), sequence (Q9UM47 whole entry, looked up): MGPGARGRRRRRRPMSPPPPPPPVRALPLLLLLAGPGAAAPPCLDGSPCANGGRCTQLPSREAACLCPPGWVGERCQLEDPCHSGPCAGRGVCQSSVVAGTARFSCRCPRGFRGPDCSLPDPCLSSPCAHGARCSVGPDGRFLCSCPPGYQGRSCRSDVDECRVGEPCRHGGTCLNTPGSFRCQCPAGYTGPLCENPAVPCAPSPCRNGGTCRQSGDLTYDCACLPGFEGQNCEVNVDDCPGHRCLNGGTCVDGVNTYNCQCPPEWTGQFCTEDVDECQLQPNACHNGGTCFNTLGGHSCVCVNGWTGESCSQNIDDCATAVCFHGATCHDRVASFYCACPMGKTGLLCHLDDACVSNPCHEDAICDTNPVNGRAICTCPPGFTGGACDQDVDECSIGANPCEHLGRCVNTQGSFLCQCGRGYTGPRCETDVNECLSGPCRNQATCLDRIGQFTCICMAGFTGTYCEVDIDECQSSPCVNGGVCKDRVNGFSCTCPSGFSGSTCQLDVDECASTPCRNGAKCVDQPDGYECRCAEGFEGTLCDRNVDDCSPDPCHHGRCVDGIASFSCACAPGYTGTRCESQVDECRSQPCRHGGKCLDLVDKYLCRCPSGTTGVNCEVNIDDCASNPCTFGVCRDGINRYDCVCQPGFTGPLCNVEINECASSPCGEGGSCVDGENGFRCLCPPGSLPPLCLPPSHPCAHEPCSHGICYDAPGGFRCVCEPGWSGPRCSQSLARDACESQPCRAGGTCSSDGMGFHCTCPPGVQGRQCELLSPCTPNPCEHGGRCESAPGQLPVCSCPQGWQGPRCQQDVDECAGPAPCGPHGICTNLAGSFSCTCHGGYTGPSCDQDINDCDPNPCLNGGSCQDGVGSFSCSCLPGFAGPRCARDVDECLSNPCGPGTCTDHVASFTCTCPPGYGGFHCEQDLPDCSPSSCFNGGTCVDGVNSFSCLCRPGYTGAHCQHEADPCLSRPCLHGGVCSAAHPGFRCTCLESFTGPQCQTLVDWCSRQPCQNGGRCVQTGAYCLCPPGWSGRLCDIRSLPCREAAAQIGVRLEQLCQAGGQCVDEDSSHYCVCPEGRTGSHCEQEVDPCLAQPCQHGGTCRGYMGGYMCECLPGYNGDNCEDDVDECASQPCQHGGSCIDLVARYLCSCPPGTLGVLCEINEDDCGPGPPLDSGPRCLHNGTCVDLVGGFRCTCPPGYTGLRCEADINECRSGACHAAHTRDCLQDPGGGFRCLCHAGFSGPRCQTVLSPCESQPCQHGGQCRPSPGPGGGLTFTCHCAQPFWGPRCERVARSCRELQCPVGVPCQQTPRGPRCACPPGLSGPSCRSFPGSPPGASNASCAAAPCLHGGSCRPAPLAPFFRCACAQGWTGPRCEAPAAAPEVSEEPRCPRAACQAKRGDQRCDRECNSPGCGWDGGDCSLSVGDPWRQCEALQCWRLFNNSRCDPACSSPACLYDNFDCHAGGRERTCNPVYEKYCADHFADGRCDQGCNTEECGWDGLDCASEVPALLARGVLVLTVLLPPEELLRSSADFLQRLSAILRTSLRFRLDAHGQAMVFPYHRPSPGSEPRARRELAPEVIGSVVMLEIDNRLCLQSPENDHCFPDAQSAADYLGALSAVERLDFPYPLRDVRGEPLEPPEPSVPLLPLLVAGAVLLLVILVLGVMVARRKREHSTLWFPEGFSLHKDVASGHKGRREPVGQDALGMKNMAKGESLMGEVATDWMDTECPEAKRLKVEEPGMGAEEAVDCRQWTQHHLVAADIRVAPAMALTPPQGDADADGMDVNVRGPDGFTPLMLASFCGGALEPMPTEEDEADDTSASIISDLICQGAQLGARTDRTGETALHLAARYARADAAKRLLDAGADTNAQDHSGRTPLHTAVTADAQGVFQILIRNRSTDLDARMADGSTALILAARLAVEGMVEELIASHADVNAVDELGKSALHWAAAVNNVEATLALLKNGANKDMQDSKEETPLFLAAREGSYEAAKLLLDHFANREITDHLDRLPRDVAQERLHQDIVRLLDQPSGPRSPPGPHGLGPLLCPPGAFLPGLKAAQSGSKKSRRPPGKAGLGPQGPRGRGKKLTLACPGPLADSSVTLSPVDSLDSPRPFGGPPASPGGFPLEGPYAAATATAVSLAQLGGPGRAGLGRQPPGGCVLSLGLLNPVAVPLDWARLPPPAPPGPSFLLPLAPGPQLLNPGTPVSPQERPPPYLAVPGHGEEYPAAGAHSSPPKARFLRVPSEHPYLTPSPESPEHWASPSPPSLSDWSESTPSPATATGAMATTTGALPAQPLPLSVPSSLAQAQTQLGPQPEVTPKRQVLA
Neurogenic locus notch homolog protein 2 (Homo sapiens), sequence (Q04721 whole entry, looked up, canonical isoform): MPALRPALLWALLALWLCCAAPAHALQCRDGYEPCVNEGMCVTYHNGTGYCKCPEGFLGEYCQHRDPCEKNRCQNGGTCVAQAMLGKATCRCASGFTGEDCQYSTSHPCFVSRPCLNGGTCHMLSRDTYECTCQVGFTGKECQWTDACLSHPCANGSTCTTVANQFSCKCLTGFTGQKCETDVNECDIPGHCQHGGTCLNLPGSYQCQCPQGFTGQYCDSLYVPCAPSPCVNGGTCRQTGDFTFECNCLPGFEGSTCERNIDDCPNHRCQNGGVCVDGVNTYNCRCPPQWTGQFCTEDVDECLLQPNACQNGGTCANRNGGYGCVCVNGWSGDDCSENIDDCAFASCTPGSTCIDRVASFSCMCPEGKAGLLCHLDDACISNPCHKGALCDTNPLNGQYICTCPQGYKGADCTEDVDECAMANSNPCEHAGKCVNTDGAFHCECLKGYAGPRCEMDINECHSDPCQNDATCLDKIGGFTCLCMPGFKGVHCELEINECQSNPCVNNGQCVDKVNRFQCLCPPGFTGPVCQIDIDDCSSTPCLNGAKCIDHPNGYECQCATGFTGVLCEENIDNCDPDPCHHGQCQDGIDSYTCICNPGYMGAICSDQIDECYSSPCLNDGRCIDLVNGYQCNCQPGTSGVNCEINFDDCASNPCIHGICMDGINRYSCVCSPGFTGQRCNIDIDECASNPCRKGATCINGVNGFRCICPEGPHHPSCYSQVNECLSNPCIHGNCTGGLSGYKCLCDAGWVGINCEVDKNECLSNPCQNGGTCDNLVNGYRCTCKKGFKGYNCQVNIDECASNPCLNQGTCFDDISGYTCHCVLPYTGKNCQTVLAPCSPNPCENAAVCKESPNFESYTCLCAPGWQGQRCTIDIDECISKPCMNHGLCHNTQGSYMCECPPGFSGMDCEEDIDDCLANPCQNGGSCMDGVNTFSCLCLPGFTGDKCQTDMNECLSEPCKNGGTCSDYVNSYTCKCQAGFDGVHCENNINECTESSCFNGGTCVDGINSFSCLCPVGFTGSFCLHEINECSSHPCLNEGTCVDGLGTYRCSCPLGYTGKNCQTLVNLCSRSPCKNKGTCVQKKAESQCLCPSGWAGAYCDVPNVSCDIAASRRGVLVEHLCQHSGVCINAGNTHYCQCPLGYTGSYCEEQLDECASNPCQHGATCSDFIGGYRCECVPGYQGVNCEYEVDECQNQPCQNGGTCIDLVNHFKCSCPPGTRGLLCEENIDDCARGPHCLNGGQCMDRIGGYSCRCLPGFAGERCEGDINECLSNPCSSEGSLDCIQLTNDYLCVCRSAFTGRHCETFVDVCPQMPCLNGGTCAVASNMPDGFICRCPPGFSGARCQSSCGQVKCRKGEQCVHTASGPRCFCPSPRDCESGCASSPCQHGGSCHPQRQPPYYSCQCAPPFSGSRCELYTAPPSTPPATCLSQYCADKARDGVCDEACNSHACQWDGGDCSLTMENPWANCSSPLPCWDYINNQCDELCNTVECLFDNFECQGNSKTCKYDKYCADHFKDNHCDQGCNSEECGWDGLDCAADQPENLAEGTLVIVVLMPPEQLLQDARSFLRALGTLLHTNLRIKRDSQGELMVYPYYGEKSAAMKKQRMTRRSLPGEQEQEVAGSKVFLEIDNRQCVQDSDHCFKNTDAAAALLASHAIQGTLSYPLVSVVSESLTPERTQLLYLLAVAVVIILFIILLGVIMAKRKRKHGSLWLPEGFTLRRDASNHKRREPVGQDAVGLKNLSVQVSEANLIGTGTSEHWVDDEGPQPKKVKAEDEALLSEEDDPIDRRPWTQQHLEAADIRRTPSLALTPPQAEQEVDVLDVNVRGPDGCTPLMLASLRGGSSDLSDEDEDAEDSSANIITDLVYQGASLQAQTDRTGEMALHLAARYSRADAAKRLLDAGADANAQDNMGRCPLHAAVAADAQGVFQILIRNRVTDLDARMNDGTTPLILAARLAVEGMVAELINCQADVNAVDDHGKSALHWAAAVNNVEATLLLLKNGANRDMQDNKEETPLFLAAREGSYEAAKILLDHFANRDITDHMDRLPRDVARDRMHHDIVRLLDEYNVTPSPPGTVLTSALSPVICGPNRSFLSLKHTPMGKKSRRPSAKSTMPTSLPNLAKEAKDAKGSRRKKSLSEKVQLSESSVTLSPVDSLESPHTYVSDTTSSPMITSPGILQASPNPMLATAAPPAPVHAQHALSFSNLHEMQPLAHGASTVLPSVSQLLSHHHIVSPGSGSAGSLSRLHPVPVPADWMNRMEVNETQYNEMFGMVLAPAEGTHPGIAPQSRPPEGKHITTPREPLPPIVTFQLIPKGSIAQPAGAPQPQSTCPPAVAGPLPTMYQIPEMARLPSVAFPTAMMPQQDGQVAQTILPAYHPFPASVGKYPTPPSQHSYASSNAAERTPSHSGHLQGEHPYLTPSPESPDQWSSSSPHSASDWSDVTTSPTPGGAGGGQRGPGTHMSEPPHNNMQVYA

Turning to `[N-]=[N+]=Nc1ccccc1C[C@@]1(C(=O)N2CCCCC2)N=C(c2ccc(OCCCO)cc2)O[C@@H]1c1ccccc1N=[N+]=[N-]`, the composite z-score in assay [1] was found to be 1.23; in assay [2], 0.436; in assay [3], 0.286; in [4], 0.758; in assay [5], 1.6; in assay [6], 0.429. For the same compound, the composite z-score in assay [7] is 1.17; in [9] it was 1.14; in assay [10], -0.121; in assay [11], 0.919; in [15], 2.45; in assay [17], 0.605. The composite z-score in [18] stood at 0.169; in [19], 0.884; in [20], 0.29. The z-score in [8] was -2.04 (inactive); in assay [12], -1.16 (inactive); in assay [13] it was 0.123 (inactive); in [14], 1.18 (inactive); in assay [16] it was 0.799 (inactive).
Turning to `COc1ccc(NN2C(C(O)c3ccc(N(C)C)cc3)C=CC3C(=O)N(C4CCCCC4)C(=O)C32)cc1` (stereo not given), the composite z-score in [1] was found to be 0.419; in [2] it was 0.427; in [3], 0.157; in [4], 1.01; in [5], 1.53; in [6], 1.05. Besides, the composite z-score stood at 1.15 in assay [7]; 0.352 in assay [9]; 0.284 in [10]; 1.51 in assay [11]; 2.91 in [15]; 0.329 in assay [17]. Also, the composite z-score in assay [18] stood at 0.134; in [19], 1.09; in [20], 0.174. Further, the z-score is 0.613 (inactive) in assay [8]; -0.229 (inactive) in assay [12]; 0.594 (inactive) in [13]; 0.687 (inactive) in assay [14]; -0.386 (inactive) in assay [16].
Take `CCCC[C@H]1C[C@@H]1[C@@H]1N(P(=O)(c2ccccc2)c2ccccc2)C[C@@](O)(c2ccccc2)CC12CC2`: the composite z-score is 0.666 in assay [1]; -0.152 in [2]; 0.183 in assay [3]; -0.102 in assay [4]; 1.45 in assay [5]; 0.862 in assay [6]. For the same compound, the composite z-score in [7] turned out to be 0.541; in assay [9] it was 1.39; in assay [10] it was 0.893; in [11], 0.761; in assay [15], 3.06; in assay [17], 0.356. The composite z-score in [18] was -0.695; in [19], -0.317; in assay [20], 0.0144. Besides, the z-score in assay [8] is 1.11 (inactive); in [12] it was -0.841 (inactive); in [13] it was -7.02 (inactive); in assay [14] it was 32.9 (active); in assay [16], -0.931 (inactive).
As to `COCCCNC(=O)[C@@H]1c2ccccc2C(=O)N(Cc2ccccc2OC)[C@H]1c1ccc(CO)cc1`, the composite z-score in [1] was -0.169; in assay [2], 0.64; in assay [3], -0.0021; in assay [4], 0.584; in assay [5], 0.239; in assay [6] it was 1.8. Besides, the composite z-score in assay [7] is 1.34; in assay [9] it was -0.0311; in assay [10] it was -0.0645; in [11], -0.244; in assay [15] it was 2.56; in assay [17] it was -0.157. In addition, the composite z-score in assay [18] is 1.68; in assay [19], 0.876; in assay [20] it was -0.115. Moreover, the z-score was -1.57 (inactive) in assay [8]; 0.118 (inactive) in assay [12]; -0.757 (inactive) in assay [13]; -0.921 (inactive) in assay [14]; -0.0935 (inactive) in assay [16].
For the compound `CC(CO)N1C(=O)[C@@H]2C3C(=O)OCCC/C=C\[C@H]3OC23C=CCN(CCN2CCOCC2)C(=O)[C@@H]13` (stereo not given in full), the composite z-score in [1] was -0.547; in assay [2], 0.163; in assay [3] it was -0.139; in [4], 0.38; in assay [5], -0.59; in assay [6], -0.31. Moreover, the composite z-score in assay [7] was 0.47; in assay [9], -0.28; in [10] it was -0.212; in [11], 0.871; in assay [15], -0.675; in [17], -0.207. Also, the values for the composite z-score in assay [18], in assay [19] and in assay [20] were -0.0152, 0.159 and -0.187, respectively. In addition, the z-score in assay [8] is -0.55 (inactive); in [12], -0.321 (inactive); in assay [13], -0.802 (inactive); in assay [14] it was -0.215 (inactive); in assay [16], -0.19 (inactive).
